Measured values: paper PMC7862700, “An all-to-all approach to the identification of sequence-specific readers for epigenetic DNA modifications on cytosine”

Assays:
Test in all cases: DAPPL (digital affinity profiling via proximity ligation, sequencing); 10 mM Tris-HCl pH 7.5, 50 mM NaCl, 1 mM DTT, 4% glycerol, room temperature, 30 min; GST-TFs on glutathione beads, 16-mer random dsDNA library, 0.1% formaldehyde crosslink after washing; high values mean tight binding
FLI1 = target: T1, FLI1 (Homo sapiens, UniProt Q01543 1-452); conditions: protein: recombinant; tags: N-terminal GST; dsDNA, one strand shown
T1 sequence: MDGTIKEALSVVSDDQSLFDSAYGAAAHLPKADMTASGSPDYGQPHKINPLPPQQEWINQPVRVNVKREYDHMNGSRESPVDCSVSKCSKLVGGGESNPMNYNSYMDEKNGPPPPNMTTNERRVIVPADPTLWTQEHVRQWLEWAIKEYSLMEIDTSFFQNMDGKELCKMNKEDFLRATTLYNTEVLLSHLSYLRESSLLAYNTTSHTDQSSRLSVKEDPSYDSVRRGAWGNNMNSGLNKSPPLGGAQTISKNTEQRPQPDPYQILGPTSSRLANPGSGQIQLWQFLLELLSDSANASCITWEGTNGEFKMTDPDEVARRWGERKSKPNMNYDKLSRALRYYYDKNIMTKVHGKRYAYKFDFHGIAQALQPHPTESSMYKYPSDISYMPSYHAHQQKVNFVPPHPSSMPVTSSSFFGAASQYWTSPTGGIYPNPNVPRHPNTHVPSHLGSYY
Outline: (§1)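 Pools were built from human transcription factors expressed in yeast as GST fusions, captured on glutathione beads and DNA-barcoded, along with a tag-only sample. Incubation with 200 nmole of a 16-mer random double-stranded DNA library lasted 30 min at room temperature in Tris/NaCl/DTT/glycerol buffer, and was followed by washing, 0.1% formaldehyde crosslinking, proximity ligation, PCR amplification and Illumina NextSeq500 sequencing. Binding signal is the quotient of each hexamer's read frequency for a factor and its frequency for the tag-only sample.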

ELK1 = target: T2, ELK1 (Homo sapiens, UniProt P19419 1-428); conditions: protein: recombinant; tags: N-terminal GST; dsDNA, one strand shown
T2 sequence: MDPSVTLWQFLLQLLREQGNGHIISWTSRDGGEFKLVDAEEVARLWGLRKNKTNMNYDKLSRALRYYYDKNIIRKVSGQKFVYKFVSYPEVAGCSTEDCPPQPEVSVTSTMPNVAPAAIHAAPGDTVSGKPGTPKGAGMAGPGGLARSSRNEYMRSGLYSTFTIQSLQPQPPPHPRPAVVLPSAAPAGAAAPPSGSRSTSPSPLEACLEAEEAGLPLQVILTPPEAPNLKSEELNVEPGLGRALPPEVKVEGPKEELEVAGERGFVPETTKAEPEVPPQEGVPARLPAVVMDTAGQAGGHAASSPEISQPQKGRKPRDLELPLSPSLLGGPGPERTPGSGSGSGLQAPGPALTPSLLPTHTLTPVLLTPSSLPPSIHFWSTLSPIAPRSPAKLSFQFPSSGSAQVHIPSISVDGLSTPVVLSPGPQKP
Outline: as §1

GABPA = target: T3, GABPA (Homo sapiens, UniProt Q06546 1-454); conditions: protein: recombinant; tags: N-terminal GST; dsDNA, one strand shown
T3 sequence: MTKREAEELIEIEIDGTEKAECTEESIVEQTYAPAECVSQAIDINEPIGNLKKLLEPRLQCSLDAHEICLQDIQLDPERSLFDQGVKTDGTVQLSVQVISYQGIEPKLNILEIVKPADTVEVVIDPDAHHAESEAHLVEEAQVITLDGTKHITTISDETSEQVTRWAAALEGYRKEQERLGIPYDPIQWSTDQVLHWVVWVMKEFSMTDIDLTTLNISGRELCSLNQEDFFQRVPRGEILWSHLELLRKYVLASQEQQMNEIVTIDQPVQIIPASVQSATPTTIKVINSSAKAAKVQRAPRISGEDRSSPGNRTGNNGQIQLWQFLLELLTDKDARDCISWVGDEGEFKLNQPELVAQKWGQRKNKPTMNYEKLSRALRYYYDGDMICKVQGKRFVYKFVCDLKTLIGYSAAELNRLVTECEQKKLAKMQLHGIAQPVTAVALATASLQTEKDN
Outline: as §1

ERG = target: T4, ERG (Homo sapiens, UniProt P11308 1-479); conditions: protein: recombinant; tags: N-terminal GST; dsDNA, one strand shown
T4 sequence: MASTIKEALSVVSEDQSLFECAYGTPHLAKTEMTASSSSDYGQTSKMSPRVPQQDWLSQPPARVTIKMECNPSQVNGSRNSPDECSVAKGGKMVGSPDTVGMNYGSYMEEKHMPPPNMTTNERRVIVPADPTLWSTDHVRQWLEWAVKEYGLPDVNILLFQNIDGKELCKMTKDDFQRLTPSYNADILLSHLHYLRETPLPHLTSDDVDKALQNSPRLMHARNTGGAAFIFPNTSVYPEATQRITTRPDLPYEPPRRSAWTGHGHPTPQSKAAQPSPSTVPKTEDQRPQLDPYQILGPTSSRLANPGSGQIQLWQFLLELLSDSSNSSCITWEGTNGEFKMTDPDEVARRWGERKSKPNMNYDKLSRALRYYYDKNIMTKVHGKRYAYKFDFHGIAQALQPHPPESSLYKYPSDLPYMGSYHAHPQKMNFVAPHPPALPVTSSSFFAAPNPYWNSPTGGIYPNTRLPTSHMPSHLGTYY
Outline: as §1

ELF1 = ELF1 (Homo sapiens, UniProt P32519 1-619); conditions: protein: recombinant; tags: N-terminal GST; dsDNA, one strand shown
Chain of ELF1 (P32519 whole entry): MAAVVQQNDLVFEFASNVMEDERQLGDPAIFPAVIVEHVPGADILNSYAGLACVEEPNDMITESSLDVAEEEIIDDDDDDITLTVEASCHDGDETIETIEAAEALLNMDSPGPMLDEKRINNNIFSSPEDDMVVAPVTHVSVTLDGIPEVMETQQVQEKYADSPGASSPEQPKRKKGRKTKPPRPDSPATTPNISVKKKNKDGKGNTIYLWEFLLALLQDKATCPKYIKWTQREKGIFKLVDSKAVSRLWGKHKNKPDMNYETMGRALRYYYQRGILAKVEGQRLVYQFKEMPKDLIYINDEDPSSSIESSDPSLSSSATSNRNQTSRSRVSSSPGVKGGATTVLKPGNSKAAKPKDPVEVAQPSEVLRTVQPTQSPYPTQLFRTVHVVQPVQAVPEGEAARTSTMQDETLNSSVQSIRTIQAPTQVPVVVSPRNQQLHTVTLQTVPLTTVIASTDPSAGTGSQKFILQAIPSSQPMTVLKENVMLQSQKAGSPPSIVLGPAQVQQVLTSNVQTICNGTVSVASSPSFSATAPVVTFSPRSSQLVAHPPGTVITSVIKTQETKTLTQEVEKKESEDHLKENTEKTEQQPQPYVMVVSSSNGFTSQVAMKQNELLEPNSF
Outline: as §1

EHF = target: T5, EHF (Homo sapiens, UniProt Q9NZC4 1-300); conditions: protein: recombinant; tags: N-terminal GST; dsDNA, one strand shown
T5 sequence: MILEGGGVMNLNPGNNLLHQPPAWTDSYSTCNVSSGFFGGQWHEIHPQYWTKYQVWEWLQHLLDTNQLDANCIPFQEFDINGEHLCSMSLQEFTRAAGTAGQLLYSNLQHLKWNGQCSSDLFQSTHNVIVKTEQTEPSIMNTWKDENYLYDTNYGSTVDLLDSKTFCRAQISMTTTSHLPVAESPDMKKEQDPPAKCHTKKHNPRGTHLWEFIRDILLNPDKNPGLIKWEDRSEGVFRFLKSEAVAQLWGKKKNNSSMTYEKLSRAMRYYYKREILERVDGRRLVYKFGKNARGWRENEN
Outline: as §1

SPI1 = SPI1 (Homo sapiens, UniProt P17947 1-270); conditions: protein: recombinant; tags: N-terminal GST; dsDNA, one strand shown
Outline: as §1

SPIB = SPIB (Homo sapiens, UniProt Q01892 1-262); conditions: protein: recombinant; tags: N-terminal GST; dsDNA, one strand shown
Chain of SPIB (Q01892 whole entry): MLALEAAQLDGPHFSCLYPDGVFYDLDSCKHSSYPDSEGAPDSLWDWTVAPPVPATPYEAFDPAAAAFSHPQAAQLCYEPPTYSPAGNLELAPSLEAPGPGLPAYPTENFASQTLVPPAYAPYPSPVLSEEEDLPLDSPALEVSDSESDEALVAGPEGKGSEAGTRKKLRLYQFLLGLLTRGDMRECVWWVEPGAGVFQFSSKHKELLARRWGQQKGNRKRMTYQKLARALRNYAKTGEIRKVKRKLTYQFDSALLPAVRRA
Outline: as §1

ELK3 = target: T6, ELK3 (Homo sapiens, UniProt P41970 1-407); conditions: protein: recombinant; tags: N-terminal GST; dsDNA, one strand shown
T6 sequence: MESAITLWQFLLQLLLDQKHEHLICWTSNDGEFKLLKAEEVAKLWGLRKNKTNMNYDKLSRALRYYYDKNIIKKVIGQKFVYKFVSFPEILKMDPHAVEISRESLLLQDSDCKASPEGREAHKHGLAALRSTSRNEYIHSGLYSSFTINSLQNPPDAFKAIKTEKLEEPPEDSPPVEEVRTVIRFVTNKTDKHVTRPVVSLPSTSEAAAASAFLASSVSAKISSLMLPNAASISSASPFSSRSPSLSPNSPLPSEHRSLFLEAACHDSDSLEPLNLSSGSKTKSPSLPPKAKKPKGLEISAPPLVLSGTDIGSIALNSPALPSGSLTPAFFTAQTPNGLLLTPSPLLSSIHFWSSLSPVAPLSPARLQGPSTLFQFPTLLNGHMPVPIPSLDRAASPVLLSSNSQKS
Outline: as §1

FEV = target: T7, FEV (Homo sapiens, UniProt Q99581 1-238); conditions: protein: recombinant; tags: N-terminal GST; dsDNA, one strand shown
T7 sequence: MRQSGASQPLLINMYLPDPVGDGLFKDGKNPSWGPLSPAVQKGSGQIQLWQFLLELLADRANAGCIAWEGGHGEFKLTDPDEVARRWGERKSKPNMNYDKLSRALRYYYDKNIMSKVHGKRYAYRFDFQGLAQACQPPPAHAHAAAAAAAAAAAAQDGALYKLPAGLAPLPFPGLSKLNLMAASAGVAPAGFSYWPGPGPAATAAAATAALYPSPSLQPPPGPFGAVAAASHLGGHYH
Outline: as §1

ETV5 = ETV5 (Homo sapiens, UniProt P41161 1-510); conditions: protein: recombinant; tags: N-terminal GST; dsDNA, one strand shown
Chain of ETV5 (P41161 whole entry): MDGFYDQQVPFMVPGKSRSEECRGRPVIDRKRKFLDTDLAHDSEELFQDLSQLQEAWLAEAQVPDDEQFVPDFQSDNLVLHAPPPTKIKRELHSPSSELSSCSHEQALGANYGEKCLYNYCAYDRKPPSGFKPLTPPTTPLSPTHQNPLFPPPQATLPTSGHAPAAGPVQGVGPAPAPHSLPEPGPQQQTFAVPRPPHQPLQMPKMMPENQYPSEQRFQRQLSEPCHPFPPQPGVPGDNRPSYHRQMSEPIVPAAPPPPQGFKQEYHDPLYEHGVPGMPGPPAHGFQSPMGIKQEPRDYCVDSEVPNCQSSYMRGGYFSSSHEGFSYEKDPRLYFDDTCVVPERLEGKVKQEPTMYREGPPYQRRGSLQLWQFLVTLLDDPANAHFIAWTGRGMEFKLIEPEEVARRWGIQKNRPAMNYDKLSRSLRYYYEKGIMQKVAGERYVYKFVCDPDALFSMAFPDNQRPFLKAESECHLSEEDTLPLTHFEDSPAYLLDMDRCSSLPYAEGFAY
Outline: as §1

HSF1 = HSF1 (Homo sapiens, UniProt Q00613 1-529); conditions: protein: recombinant; tags: N-terminal GST; chain copies: 3; dsDNA, one strand shown
Chain of HSF1 (Q00613 whole entry): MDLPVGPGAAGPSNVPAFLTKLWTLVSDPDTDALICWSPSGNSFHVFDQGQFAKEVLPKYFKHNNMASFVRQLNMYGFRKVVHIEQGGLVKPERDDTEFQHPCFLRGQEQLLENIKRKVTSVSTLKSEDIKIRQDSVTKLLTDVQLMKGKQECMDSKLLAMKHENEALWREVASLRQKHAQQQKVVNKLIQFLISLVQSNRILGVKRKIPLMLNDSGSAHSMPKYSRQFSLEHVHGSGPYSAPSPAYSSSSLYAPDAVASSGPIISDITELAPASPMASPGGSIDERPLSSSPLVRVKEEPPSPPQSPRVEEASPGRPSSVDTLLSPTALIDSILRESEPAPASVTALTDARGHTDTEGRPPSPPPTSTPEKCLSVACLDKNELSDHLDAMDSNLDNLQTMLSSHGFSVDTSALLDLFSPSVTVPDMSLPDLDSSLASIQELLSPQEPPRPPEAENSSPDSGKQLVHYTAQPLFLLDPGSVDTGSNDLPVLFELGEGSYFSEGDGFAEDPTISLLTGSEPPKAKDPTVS
Outline: as §1

SPIC = target: T8, SPIC (Homo sapiens, UniProt Q8N5J4 1-248); conditions: protein: recombinant; tags: N-terminal GST; dsDNA, one strand shown
T8 sequence: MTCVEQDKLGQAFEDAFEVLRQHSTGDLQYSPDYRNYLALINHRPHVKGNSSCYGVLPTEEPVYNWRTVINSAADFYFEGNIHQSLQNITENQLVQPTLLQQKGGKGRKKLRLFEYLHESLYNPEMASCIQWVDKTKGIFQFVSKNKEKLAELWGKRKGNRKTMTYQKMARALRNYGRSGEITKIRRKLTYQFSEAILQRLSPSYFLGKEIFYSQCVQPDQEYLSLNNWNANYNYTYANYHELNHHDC
Outline: as §1

ELF4 = ELF4 (Homo sapiens, UniProt Q99607 1-663); conditions: protein: recombinant; tags: N-terminal GST; dsDNA, one strand shown
Chain of ELF4 (Q99607 whole entry): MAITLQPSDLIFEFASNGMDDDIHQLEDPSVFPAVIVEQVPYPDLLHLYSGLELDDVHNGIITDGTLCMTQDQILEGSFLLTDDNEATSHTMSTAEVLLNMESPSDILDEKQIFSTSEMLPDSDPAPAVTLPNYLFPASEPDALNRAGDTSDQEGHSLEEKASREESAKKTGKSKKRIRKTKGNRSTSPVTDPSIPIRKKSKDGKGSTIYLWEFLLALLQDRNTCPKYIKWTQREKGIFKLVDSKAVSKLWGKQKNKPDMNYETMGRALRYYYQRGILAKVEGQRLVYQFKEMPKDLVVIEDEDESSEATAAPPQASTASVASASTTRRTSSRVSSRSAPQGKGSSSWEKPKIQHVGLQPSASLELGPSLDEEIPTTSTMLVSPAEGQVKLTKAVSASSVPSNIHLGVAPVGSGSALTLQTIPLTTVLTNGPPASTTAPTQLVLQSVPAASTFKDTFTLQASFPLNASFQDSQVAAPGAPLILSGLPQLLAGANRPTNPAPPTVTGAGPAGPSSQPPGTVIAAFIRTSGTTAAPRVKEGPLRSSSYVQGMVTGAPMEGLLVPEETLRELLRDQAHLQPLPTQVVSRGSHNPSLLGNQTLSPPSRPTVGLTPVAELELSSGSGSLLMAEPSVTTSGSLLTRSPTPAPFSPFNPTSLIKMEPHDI
Outline: as §1

ELK4 = target: T9, ELK4 (Homo sapiens, UniProt P28324-2 1-405); conditions: protein: recombinant; tags: N-terminal GST; dsDNA, one strand shown
T9 sequence: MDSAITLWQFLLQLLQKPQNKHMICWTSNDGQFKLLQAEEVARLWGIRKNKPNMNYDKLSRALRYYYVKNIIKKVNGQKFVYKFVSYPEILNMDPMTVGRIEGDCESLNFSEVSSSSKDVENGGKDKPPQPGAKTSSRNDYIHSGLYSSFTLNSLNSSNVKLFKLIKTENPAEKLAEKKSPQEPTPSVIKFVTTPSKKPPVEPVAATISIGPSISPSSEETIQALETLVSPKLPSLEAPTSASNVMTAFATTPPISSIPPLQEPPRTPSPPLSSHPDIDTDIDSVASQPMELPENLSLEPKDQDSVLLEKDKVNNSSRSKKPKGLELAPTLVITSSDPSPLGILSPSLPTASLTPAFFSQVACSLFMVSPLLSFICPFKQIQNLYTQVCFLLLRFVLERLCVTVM
Outline: as §1

ETV2 = target: T10, ETV2 (Homo sapiens, UniProt O00321 1-342); conditions: protein: recombinant; tags: N-terminal GST; dsDNA, one strand shown
T10 sequence: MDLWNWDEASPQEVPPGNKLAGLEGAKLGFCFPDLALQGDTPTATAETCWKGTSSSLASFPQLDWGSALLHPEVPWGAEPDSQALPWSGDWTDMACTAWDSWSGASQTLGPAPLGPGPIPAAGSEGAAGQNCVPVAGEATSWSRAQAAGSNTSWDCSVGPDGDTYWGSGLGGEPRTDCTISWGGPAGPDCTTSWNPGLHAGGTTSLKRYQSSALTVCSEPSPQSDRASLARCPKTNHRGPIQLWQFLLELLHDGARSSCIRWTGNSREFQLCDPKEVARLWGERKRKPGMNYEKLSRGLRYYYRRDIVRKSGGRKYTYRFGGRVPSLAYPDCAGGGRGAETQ
Outline: as §1

ELF3 = target: T11, ELF3 (Homo sapiens, UniProt P78545 1-371); conditions: protein: recombinant; tags: N-terminal GST; dsDNA, one strand shown
T11 sequence: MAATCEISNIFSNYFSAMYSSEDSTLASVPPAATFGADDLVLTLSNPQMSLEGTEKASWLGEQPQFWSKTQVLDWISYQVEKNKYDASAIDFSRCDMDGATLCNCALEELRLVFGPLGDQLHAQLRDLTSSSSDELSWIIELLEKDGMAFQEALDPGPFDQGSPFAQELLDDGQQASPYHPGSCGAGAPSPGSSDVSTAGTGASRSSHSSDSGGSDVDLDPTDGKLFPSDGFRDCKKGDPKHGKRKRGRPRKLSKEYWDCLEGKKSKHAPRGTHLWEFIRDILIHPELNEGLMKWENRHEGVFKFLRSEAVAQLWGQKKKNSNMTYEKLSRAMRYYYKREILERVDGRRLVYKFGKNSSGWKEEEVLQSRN
Outline: as §1

CRX = CRX (Homo sapiens, UniProt O43186 1-299); conditions: protein: recombinant; tags: N-terminal GST; dsDNA, one strand shown
Chain of CRX (O43186 whole entry): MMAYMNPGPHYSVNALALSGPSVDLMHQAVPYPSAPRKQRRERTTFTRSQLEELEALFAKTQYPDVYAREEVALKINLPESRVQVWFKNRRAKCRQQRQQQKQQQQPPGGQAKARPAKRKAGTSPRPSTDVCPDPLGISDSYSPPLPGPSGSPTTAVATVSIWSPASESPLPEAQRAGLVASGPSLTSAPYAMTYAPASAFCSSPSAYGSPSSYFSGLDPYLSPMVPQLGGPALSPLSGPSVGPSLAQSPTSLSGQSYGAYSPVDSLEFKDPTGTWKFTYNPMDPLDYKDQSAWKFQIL
Outline: as §1

ETV1 = ETV1 (Homo sapiens, UniProt P50549 1-477); conditions: protein: recombinant; tags: N-terminal GST; dsDNA, one strand shown
Chain of ETV1 (P50549 whole entry): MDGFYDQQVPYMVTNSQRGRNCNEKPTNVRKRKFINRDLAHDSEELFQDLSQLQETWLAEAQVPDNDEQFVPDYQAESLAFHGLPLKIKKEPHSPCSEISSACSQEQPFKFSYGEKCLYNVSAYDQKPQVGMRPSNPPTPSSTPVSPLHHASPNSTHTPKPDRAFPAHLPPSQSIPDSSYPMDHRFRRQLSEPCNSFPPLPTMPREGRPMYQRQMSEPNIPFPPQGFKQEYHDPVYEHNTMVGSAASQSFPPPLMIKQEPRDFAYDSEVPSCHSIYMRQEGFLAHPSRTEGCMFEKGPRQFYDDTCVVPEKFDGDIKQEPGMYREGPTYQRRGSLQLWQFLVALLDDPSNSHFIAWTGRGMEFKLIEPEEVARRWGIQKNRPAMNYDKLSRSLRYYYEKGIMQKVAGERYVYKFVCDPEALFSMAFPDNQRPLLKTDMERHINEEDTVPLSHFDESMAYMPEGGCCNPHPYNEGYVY
Outline: as §1

TAAACA was tested, and the binding signal (FLI1) was 1.19 fold enrichment (6-mer frequency, TF over GST control), the binding signal (ELK1) was 1.2 fold enrichment (6-mer frequency, TF over GST control) and the binding signal (GABPA) was 1.19 fold enrichment (6-mer frequency, TF over GST control). The binding signal (ERG) was 1.21 fold enrichment (6-mer frequency, TF over GST control), the binding signal (ELF1) was 1.22 fold enrichment (6-mer frequency, TF over GST control) and the binding signal (EHF) was 1.2 fold enrichment (6-mer frequency, TF over GST control). For the same sequence, the binding signal (SPI1) was 1.21 fold enrichment (6-mer frequency, TF over GST control), the binding signal (SPIB) was 1.16 fold enrichment (6-mer frequency, TF over GST control) and the binding signal (ELK3) was 1.23 fold enrichment (6-mer frequency, TF over GST control). The binding signal (FEV) was 1.18 fold enrichment (6-mer frequency, TF over GST control), the binding signal (ETV5) was 1.24 fold enrichment (6-mer frequency, TF over GST control) and the binding signal (HSF1) was 1.29 fold enrichment (6-mer frequency, TF over GST control). The binding signal (SPIC) was 1.29 fold enrichment (6-mer frequency, TF over GST control), the binding signal (ELF4) was 1.26 fold enrichment (6-mer frequency, TF over GST control) and the binding signal (ELK4) was 1.37 fold enrichment (6-mer frequency, TF over GST control). The binding signal (ETV2) was 1.22 fold enrichment (6-mer frequency, TF over GST control), the binding signal (ELF3) was 1.28 fold enrichment (6-mer frequency, TF over GST control) and the binding signal (CRX) was 1.53 fold enrichment (6-mer frequency, TF over GST control). For the same sequence, the binding signal (ETV1) was 1.2 fold enrichment (6-mer frequency, TF over GST control).
